# Source: PubChem BioAssay AID623955 (NMMLSC, 2012)
# Entries with a potency or affinity are not part of this list. The source made the active and inactive calls.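 Rule for the calls: active = fitted EC50, the concentration giving half the signal drop, under 100 µM; inactive = the rest.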
# Molecular target: ATP-binding cassette sub-family B member 6 (Homo sapiens) (UniProt Q9NP58)
# Experiment: ABCB6 transporter inhibitors, dose response, K562-ABCB6 cells, flow cytometry, cherry pick 1 (AID 623955)
# Settings: K562-ABCB6 porphyrin fluorescence, 1 h; series mostly up to 100 µM
# Sequence of ATP-binding cassette sub-family B member 6 (Homo sapiens) (Q9NP58 whole entry, looked up): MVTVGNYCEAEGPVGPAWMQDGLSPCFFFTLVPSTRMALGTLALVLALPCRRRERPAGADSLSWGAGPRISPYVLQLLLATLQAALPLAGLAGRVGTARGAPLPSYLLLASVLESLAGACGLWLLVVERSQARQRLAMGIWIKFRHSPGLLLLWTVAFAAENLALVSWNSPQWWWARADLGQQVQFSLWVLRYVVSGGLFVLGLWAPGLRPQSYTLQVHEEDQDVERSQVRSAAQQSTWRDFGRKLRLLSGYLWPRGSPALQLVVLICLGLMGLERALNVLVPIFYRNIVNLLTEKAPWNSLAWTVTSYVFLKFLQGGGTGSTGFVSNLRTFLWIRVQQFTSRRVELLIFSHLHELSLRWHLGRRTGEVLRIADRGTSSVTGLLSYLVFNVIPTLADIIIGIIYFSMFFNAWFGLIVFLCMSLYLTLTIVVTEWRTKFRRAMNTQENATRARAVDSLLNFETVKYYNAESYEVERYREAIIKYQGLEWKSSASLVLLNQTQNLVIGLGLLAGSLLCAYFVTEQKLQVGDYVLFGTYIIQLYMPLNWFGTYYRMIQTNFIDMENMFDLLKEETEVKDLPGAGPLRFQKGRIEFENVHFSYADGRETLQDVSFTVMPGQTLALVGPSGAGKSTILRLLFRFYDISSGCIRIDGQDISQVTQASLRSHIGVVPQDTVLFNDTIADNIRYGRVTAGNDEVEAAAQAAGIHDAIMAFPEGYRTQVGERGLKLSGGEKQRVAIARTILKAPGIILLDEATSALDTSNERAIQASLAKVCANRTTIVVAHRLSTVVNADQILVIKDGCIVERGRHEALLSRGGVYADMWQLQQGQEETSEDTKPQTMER
row,SMILES,outcome
1,CCOC(=O)C(C)NC(=O)CCc1nnc2ccc(N3CCC(C)CC3)nn12 (centres undefined),inactive
2,CC(C)CCNC(=O)CCc1nnc2ccc(N3CCC(C)CC3)nn12,inactive
3,CCOC(=O)CNC(=O)CCc1nnc2ccc(N3CCC(C)CC3)nn12,inactive
4,COCCNC(=O)CCc1nnc2ccc(N3CCC(C)CC3)nn12,inactive
5,CCc1ccc(CNC(=O)C2Cc3cc(S(=O)(=O)N4CCCC4)ccc3N2C(C)=O)cc1 (centres undefined),inactive
6,CCOCCCNC(=O)CCc1nnc2ccc(N3CCCCC3)nn12,inactive
7,CCOC(=O)C1CCN(C(=O)CCc2nnc3ccc(N4CCN(C)CC4)nn23)CC1,inactive
8,CC1CCN(C(=O)CCc2nnc3ccc(N4CCC5(CC4)OCCO5)nn23)CC1,inactive
9,CCC(C)NC(=O)CCc1nnc2ccc(N3CCC(C)CC3)nn12 (centres undefined),inactive
10,CC1CC(C)CN(C(=O)CCc2nnc3ccc(N4CCCCC4)nn23)C1 (centres undefined),inactive
11,CN1CCN(C(=O)CCc2nnc3ccc(N4CCC5(CC4)OCCO5)nn23)CC1,inactive
12,CCOC(=O)N1CCN(CC(=O)Nc2ccc(C)cc2)CC1,inactive
13,COCCCNC(=O)CCc1nnc2ccc(N3CCC(C)CC3)nn12,inactive
14,CC1CCN(c2ccc3nnc(CCC(=O)N4CCCCC4)n3n2)CC1,inactive
15,CC1CCN(c2ccc3nnc(CCC(=O)NC(C)C)n3n2)CC1,inactive
16,O=C(CN1CCCCC1)Nc1cccc(Br)c1,inactive
17,CCN1CCN(C(=O)CCc2nnc3ccc(N4CCC5(CC4)OCCO5)nn23)CC1,inactive
18,CCOC(=O)C(C)NC(=O)CCc1nnc2ccc(N3CCCCC3)nn12 (centres undefined),inactive
19,CC1CCN(c2ccc3nnc(CCC(=O)NCCCOC(C)C)n3n2)CC1,inactive
20,COC(=O)C(NC(=O)CCc1nnc2ccc(N3CCC(C)CC3)nn12)C(C)C (centres undefined),inactive
21,CCCNC(=O)CCc1nnc2ccc(N3CCC(C)CC3)nn12,inactive
22,O=C(CCc1nnc2ccc(N3CCC4(CC3)OCCO4)nn12)N1CCCCC1,inactive
23,COC(=O)C(NC(=O)CCc1nnc2ccc(N3CCCCC3)nn12)C(C)C (centres undefined),inactive
24,CCN(CC)CCNC(=O)CCc1nnc2ccc(N3CCC(C)CC3)nn12,inactive
